# Inconclusive results are not listed. Where a call stands in place of a potency, no number is given. Unmarked numbers belong to inactive results. Active and inactive are the calls of the source. Calls follow the shape of the dose curve; as a rule, active = well fitted curve in the direction sought with a large enough effect; inconclusive = small, poorly fitted or top-dose-only effect, or another doubt; inactive = no such curve, though single readings can be large; an effect the other way counts as inactive or inconclusive.
# Experiments:
# [1] = biological target: Aldehyde dehydrogenase, mitochondrial (Homo sapiens) (UniProt P05091); assay: qHTS for Inhibitors of the Aldehyde Dehydrogenase Family (ALDH2) Primary screen (AID 2061308); also: nearly all actives have a fitted effect of over 55% in size
# [2] = biological target: Retinaldehyde dehydrogenase 3 (Homo sapiens) (UniProt P47895); assay: qHTS for Inhibitors of the Aldehyde Dehydrogenase Family (ALDH1A3) Primary screen (AID 2061315)
# [3] = biological target: Aldehyde dehydrogenase 1A1 (Homo sapiens) (UniProt P00352); assay: qHTS for Inhibitors of the Aldehyde Dehydrogenase Family (ALDH1A1) Confirmatory screens (AID 2061316); also: nearly all actives have a fitted effect of over 65% in size; also: potency is read from the fitted curve at half-maximal effect
# [4] = BET inhibitor-based combinations targeting novel dependencies in MECOM-rearranged (r) AML: SET-2 cell line (AID 2202231); conditions: SET-2 AML cells viability, CellTiter-Glo luminescence, 48 h; viability: stronger effect = lower value, concentration not given here; also: nearly all actives have a fitted effect of over 35% in size; also: potency is read from the fitted curve at half-maximal effect
# Method in brief: (§1)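 500 cells/well; 11-pt dose curve; 48 h, standard incubator; CellTiter-Glo luminescence after 15 min RT; DMSO/empty-well normalization; AUC plus Z-AUC (mean-centered within each line).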
# [5] = BET inhibitor-based combinations targeting novel dependencies in MECOM-rearranged (r) AML: OCI-AML3 cell line (AID 2202232); conditions: Potency: OCI-AML3 viability; also: nearly all actives have a fitted effect of over 35% in size; also: potency is read from the fitted curve at half-maximal effect
# Method in brief: as §1
# [6] = BET inhibitor-based combinations targeting novel dependencies in MECOM-rearranged (r) AML: MV-4-11 cell line (AID 2202233); also: nearly all actives have a fitted effect of over 45% in size; also: potency is read from the fitted curve at half-maximal effect
# Method in brief: (§2)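 Cells were plated at 500 per well and exposed to each drug across an 11-point dose range for 48 hr at standard incubator conditions. Viability was read by CellTiter-Glo luminescence, and activity was expressed as AUC and per-cell-line Z-transformed AUC.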
# [7] = BET inhibitor-based combinations targeting novel dependencies in MECOM-rearranged (r) AML: HNT-34 cell line (AID 2202234); also: nearly all actives have a fitted effect of over 35% in size; also: potency is read from the fitted curve at half-maximal effect
# Method in brief: as §2
# [8] = BET inhibitor-based combinations targeting novel dependencies in MECOM-rearranged (r) AML: AML-194 cell line (AID 2202237; also: nearly all actives have a fitted effect of over 40% in size; also: potency is read from the fitted curve at half-maximal effect)
# Method in brief: as §1
# [9] = BET inhibitor-based combinations targeting novel dependencies in MECOM-rearranged (r) AML: AML-191 cell line (AID 2202236; also: nearly all actives have a fitted effect of over 35% in size; also: potency is read from the fitted curve at half-maximal effect)
# Method in brief: as §1
# [10] = BET inhibitor-based combinations targeting novel dependencies in MECOM-rearranged (r) AML: UCSD-AML1 cell line (AID 2202235); also: nearly all actives have a fitted effect of over 40% in size; also: potency is read from the fitted curve at half-maximal effect
# Method in brief: as §2
compound,measurement,setting,value
Cc1cc2c(s1)c1cnn(Cc3cc(Cl)ccc3F)c(=O)c1n2C,Potency,[1],inactive
same,Potency,[2],inactive
O=C(OCC#CCSc1nnc(-c2ccc3ccccc3c2)o1)c1ccsc1,Potency,[1],inactive
same,Potency,[2],inactive
O=S(=O)(Nc1ccc2ccccc2c1)c1ccc(NCc2ccc(Br)cc2O)cc1,Potency,[1],inactive
same,Potency,[2],inactive
O=C(NC1CCCc2c1cnn2-c1ccc(F)cc1F)c1cccs1 (stereo not drawn),Potency,[1],inactive
same,Potency,[2],inactive
Cc1ccnc(NC(=S)N2CCCN(c3cccc(C(F)(F)F)c3)CC2)c1,Potency,[1],inactive
same,Potency,[2],inactive
Cc1nc(CSc2ncnc3ccc(-c4ccc5c(c4)OCO5)cc23)cs1,Potency,[1],inactive
same,Potency,[2],inactive
O=C([C@H](Cc1ccc(O[S+](=O)([O-])c2ccccn2)cc1)N[S+](=O)([O-])c1cccc2cnccc12)N1CCN(c2ccccc2)CC1,Potency,[1],inactive
same,Potency,[2],inactive
same,Potency,[3],7.98 µM (active)
NC(=O)C1CCN(c2ncc(Br)s2)CC1,Potency,[1],inactive
same,Potency,[2],inactive
same,Potency,[3],4.49 µM (active)
Cc1cc2c(s1)c1cnn(Cc3ccc(C(F)(F)F)cc3)c(=O)c1n2C,Potency,[1],inactive
same,Potency,[2],inactive
O=C1Nc2ccccc2C12CC2c1cc(Cl)c(O)c(Cl)c1 (stereo not drawn),Potency,[1],inactive
same,Potency,[2],inactive
same,Potency,[3],inactive
Nc1scc2c(C(=O)O)nn(-c3ccccc3)c(=O)c12,Potency,[1],inactive
same,Potency,[2],inactive
same,Potency,[3],5.04 µM (active)
O=C(N[C@H]1CCN(C(=O)c2cc(C(F)(F)F)cc(C(F)(F)F)c2)[C@H](Cc2ccc(Cl)cc2)C1)c1ccnc2ccccc12,Potency,[1],inactive
same,Potency,[2],inactive
COc1ccccc1-c1nnc2n1N=C(c1c(OC)cccc1OC)CS2,Potency,[1],inactive
same,Potency,[2],inactive
O=c1c2ccccc2nc2sc(Nc3ccc4c(c3)OCO4)nn12,Potency,[1],inactive
same,Potency,[2],inactive
same,Potency,[3],5.04 µM (active)
O=C(NCc1ccc(S(=O)(=O)c2cccc(C(F)(F)F)c2)cc1)c1cnc2[nH]ncc2c1,Potency,[1],inactive
same,Potency,[2],inactive
same,viability,[4],110%
same,Potency,[5],0.0148 µM (active)
same,Potency,[6],0.0833 µM (active)
same,Potency,[7],0.0263 µM (active)
same,Potency,[8],0.742 µM (active)
CNS(=O)(=O)c1ccc2c(c1)/C(=C/c1[nH]c3c(c1CCCN1CCN(C)CC1)CCCC3)C(=O)N2,Potency,[1],inactive
same,Potency,[2],inactive
same,Potency,[4],18.6 µM (active)
same,Potency,[5],18.6 µM (active)
same,Potency,[6],1.18 µM (active)
same,Potency,[7],20.9 µM (active)
same,Potency,[9],14.8 µM (active)
same,Potency,[8],13.2 µM (active)
C=CC(=O)Nc1ccc2ncnc(Nc3cccc(Br)c3)c2c1,Potency,[1],inactive
same,Potency,[2],inactive
same,Potency,[4],26.3 µM (active)
same,Potency,[5],11.8 µM (active)
same,Potency,[6],7.42 µM (active)
same,Potency,[7],9.34 µM (active)
same,Potency,[10],8.33 µM (active)
same,Potency,[9],8.33 µM (active)
same,Potency,[8],11.8 µM (active)
CC(C)c1c(-c2ccccc2)nc2c(C#N)c[nH]n2c1=O,Potency,[1],inactive
same,Potency,[2],inactive
same,viability,[4],118%
same,Potency,[5],inactive
same,Potency,[6],inactive
same,Potency,[7],inactive
same,Potency,[10],inactive
same,Potency,[9],inactive
same,Potency,[8],inactive
Cc1cc(CN2CCN(c3c(Br)cnc4nc(-c5ccc(N6CCN(C)CC6)cc5)[nH]c34)CC2)no1,Potency,[1],inactive
same,Potency,[2],inactive
same,Potency,[4],9.34 µM (active)
same,Potency,[5],8.33 µM (active)
same,Potency,[6],0.332 µM (active)
same,Potency,[7],1.48 µM (active)
same,Potency,[10],2.63 µM (active)
same,Potency,[9],5.25 µM (active)
same,Potency,[8],4.17 µM (active)
C=CC(=O)N1CCC(Oc2cc3c(Nc4ccc(Cl)c(Cl)c4F)ncnc3cc2OC)CC1,Potency,[1],inactive
same,Potency,[2],inactive
same,Potency,[4],20.9 µM (active)
same,Potency,[5],13.2 µM (active)
same,Potency,[6],10.5 µM (active)
same,Potency,[7],16.6 µM (active)
Cc1c(F)ccc(C(=O)Nc2cc([N+](=O)[O-])ccc2N2CCN(C)CC2)c1Cl,Potency,[1],inactive
same,Potency,[2],inactive
same,viability,[4],110%
same,Potency,[5],inactive
same,Potency,[6],3.32 µM (active)
same,Potency,[7],inactive
same,Potency,[9],inactive
same,Potency,[8],inactive
COc1cc(-c2cc(-c3ccc(N4CCNCC4)cc3)cnc2C)cc(OC)c1OC,Potency,[1],inactive
same,Potency,[2],inactive
same,viability,[4],104%
same,Potency,[5],8.33 µM (active)
same,Potency,[6],10.5 µM (active)
Cn1nnnc1Sc1ncnc2scc(-c3cccc(N)c3)c12,Potency,[1],inactive
same,Potency,[2],inactive
same,Potency,[3],22.5 µM (active)
COc1ccc(-c2ccc3ncc4c(c3c2)n(-c2ccc(N3CCNCC3)c(C(F)(F)F)c2)c(=O)n4C)cn1,Potency,[1],inactive
same,Potency,[2],inactive
same,Potency,[4],0.332 µM (active)
same,Potency,[5],0.235 µM (active)
same,Potency,[6],0.105 µM (active)
same,Potency,[7],0.118 µM (active)
same,Potency,[10],0.0525 µM (active)
same,Potency,[9],0.132 µM (active)
same,Potency,[8],0.118 µM (active)
COCCNCc1ccc(-c2cc3nccc(Oc4ccc(NC(=S)NC(=O)Cc5ccc(F)cc5)cc4F)c3s2)nc1,Potency,[1],inactive
same,Potency,[2],inactive
same,Potency,[4],4.68 µM (active)
same,Potency,[5],2.63 µM (active)
same,Potency,[6],0.132 µM (active)
same,Potency,[10],2.95 µM (active)
same,Potency,[9],2.35 µM (active)
